# Results filed as inconclusive are left out. Active and inactive are the calls of the source. Rule for the calls: active = hit-call score of the fitted dose curve at least 0.9, where 1 is the maximum; inconclusive = response in the unintended direction; inactive = score below 0.9.
# Assay: ATG_M_32_EcoTox2: Attagene TRANS-FACTORIAL EcoTox-2 HepG2 Assay for M32 Transcription Factor (Internal Marker)
# Procedure: ATG_EcoTox2 is a cell-based, multiplexed assay created by modifying the existing Attagene TRANS-FACTORIAL system to include a panel of nuclear receptors from some or all the following species: human (Homo sapiens), african clawed frog (Xenopus laevis), rainbow trout (Oncorhynchus mykiss), japanese medaka (Oryzias latipes), and zebrafish (Danio rerio). The ECOTOX2-FACTORIAL format uses HepG2, a human liver cell line, with measurements taken at 24 hours after chemical dosing in a 24-well plate. ATG_M_32_EcoTox2 is one of 29 assay components calculated in the ATG_EcoTox2 assay. It is designed to make measurements of mRNA induction, a form of inducible reporter, as detected with fluorescence intensity signals by Reverse transcription polymerase chain reaction (RT-PCR) and Capillary electrophoresis technology.The assay endpoint ATG_M_32_EcoTox2 was analyzed in the positive analysis fitting direction relative to DMSO as the negative control and baseline of activity. Using a type of inducible reporter, measures of mRNA for gain-of-signal activity can be used to understand the background control at the transcription factor-level as they relate to the gene. Furthermore, this assay endpoint can be referred to as a secondary readout, because this assay has produced multiple assay endpoints where this one serves a background control function. To generalize the intended target to other relatable targets, this assay endpoint is annotated to the background measurement intended target family, where the subfamily is internal marker.
# Human liver HepG2 cells are transiently transfected with multiple reporter transcription units (MRTUs) in 6-well plates using FuGene 6 reagent (Roche; 3 ml FuGene/1 mg DNA). The MRTU constructs are regulated by a cis-regulating element (promoter). Each RTU expresses a GAL4-UAS that regulates the transcription of a nearby target reporter gene sequence. A major difference between the CIS and TRANS system is that in CIS activities of endogenous TFs are measured, whereas the TRANS assay evaluates changes in activities of exogenous, chimeric NR-Gal4 proteins. […] At the end of 24 hour incubation, total RNA was isolated using TriZol reagent (Invitrogen). The isolated RNA is then reverse-transcribed using oligo(dT) primer and Mo-MLV reverse transcriptase (Invitrogen) with DNAse I (Ambion) treatment for 30 min. The one-tenth of the produced cDNA was amplified by PCR using Taq DNA polymerase (Invitrogen) and two reporter sequence-specific primers. The PCR products were fluorescently labeled by primer extension with 6-arboxyfluorescein (6-FAM) 5'-labeled reporter sequence-specific primer (2 min at 95 C, 20 s at 68 C and 10 min at 72 C) and these products were digested with 5U of HpaI (New England Biolabs) for 2h at 37 C. The fragments were purified using Qiaquick PCR columns (Qiagen), analyzed on an ABI 3130xL genetic analyzer (Applied Biosystems) with peak positions identified by using a set of X-rhodamine (ROX)-labeled MapMarker1000 molecular weight standards (BioVentures). The raw capillary electrophoresis data was processed using Attagraph software (Attagene).
row,Compound,outcome
1,Cc1nc(-c2ccc(C(F)(F)F)cc2)sc1C(=O)NCc1ccc(OC(C)(C)C(=O)O)cc1,inactive
2,CN(CCOc1ccc(CC2SC(=O)NC2=O)cc1)c1ccccn1 (stereo unspecified),inactive
3,CC(c1cc2ccccc2s1)N(O)C(N)=O (stereo unspecified),inactive
4,CC(C)OC(=O)C(C)(C)Oc1ccc(C(=O)c2ccc(Cl)cc2)cc1,inactive
5,C[C@@H]1C[C@H]2[C@@H]3CCC4=CC(=O)C=C[C@]4(C)[C@@]3(F)[C@@H](O)C[C@]2(C)[C@@]1(O)C(=O)COP(=O)(O)O,inactive
6,Cc1c(C)c2c(c(C)c1O)CCC(C)(COc1ccc(CC3SC(=O)NC3=O)cc1)O2 (stereo unspecified),inactive
